# An excerpt weighted towards active compounds, which were near 7.3% of everything screened.
# Gal4-VP16 FLuc: inhibits Gal4-VP16 luciferase reporter, ROR gamma counter-screen | 3.5% of 310,000 active | Drosophila S2 Gal4-VP16 UAS-luciferase, luminescence, 20 h | Potency, µM (highest dose often 53.6 µM), for the others: at the top dose activity, negative = inhibition, usual class: inhibitors;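 note: Gal4-VP16 expression switched on by copper sulfate through the metallothionein promoter; nearly all actives have a fitted effect of over 50% in size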
# Tau fluor counter: counter-screen for tau fibril formation inhibitors; Potency, µM (top dose mostly 57.7 µM), without a hit: at the top dose activity change, negative = decrease; 0.93% of 280,000 active; AID 1463; tau K18 P301L Alexa594 fluorescence, heparin fibrillization; note: nearly all actives have a fitted effect of over 55% in size
#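 Human K18 P301L tau (15 uM unlabeled plus 0.24 uM Alexa 594-labeled, final) in 100 mM sodium acetate pH 7 was mixed with compound and 20 uM heparin and incubated 6 hr at 37 C.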
# Tau ThT inhib: inhibitors of human tau fibril formation, thioflavin T binding | 2.1% of 270,000 active | AID 1460 | Potency, µM (titrated, usually from 57.4 µM), for the others: at the top dose activity, negative = inhibition, hits mostly inhibitors | P10636 | recombinant tau K18 P301L, heparin-induced fibrillization, ThT fluorescence; note: nearly all actives have a fitted effect of over 55% in size
# Target sequence (P10636 561-689 P618L limits assumed): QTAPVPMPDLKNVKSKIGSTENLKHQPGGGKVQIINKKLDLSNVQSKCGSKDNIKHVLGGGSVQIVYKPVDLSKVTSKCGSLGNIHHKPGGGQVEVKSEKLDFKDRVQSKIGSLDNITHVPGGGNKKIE
#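 ThT emission at 510 nm, taken 1 hr after adding 30 uM dye, quantifies aggregates formed when 20 uM heparin acts on human tau K18 P301L for 6 hr at 37 C.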
# Tau FP inhib: blocks human tau fibril formation measured by polarization; P10636; K18 P301L tau heparin fibrillization, Alexa594 FP, 6 h; Potency, µM (top dose mostly 57.7 µM), inactives show at the top dose activity, negative = inhibition, actives largely listed as inhibitors; 0.39% of 280,000 active; note: nearly all actives have a fitted effect of over 55% in size
#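 Human K18 P301L fragment (15 uM unlabeled plus 0.24 uM Alexa 594-labeled) in 100 mM sodium acetate pH 7 with compound, aggregation induced by 20 uM heparin for 6 hr at 37 C. ThT (30 uM) added for 1 hr, then Alexa 594 FP read.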
# RORgamma inh: ROR gamma (mouse) transcription inhibition. P51450. Drosophila S2 Gal4-RORgamma UAS-luciferase reporter, 20 h. Potency, µM (highest dose often 53.6 µM), inactives show at the top dose activity change, negative = inhibition, usual class: inhibitors. 5.4% of 310,000 active; note: nearly all actives have a fitted effect of over 60% in size
# Target sequence (P51450 whole entry, looked up, the tested form may be a part): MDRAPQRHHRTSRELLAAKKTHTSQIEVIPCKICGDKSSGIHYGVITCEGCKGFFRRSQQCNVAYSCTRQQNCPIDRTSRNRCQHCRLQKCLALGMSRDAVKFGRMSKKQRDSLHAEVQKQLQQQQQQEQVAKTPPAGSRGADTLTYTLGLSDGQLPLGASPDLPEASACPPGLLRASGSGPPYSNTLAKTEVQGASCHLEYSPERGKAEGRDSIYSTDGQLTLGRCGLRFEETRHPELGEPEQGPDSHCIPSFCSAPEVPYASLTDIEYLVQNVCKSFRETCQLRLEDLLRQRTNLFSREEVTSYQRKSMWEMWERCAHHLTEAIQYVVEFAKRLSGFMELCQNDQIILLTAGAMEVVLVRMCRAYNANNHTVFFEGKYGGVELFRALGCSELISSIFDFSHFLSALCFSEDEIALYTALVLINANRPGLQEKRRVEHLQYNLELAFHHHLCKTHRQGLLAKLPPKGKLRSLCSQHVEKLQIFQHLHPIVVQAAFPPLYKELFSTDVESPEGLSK
#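 Stably transfected Drosophila Schneider cells are the test system, with ROR gamma fused to Gal4 and luciferase under UAS control; luminescence is read after 20 hr of 700 uM copper sulfate induction at ambient temperature.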
# * marks the source's active call; other numbers are inactive results; u = inconclusive; x = no result shown; [ ] = remark or other dose. Calls come from the whole dose curve; as a rule, active = well fitted curve in the direction sought with a large enough effect; inconclusive = small, poorly fitted or top-dose-only effect, or another doubt; inactive = no such curve, though single readings can be large; an effect the other way counts as inactive or inconclusive. % is set by controls: 0 for no effect and ±100 for the full control effect; potency is the fitted concentration of half-maximal effect.
SMILES,Gal4-VP16 FLuc,Tau fluor counter,Tau ThT inhib,Tau FP inhib,RORgamma inh
CCNC(=S)N1CCN(Cc2ccc3c(c2)OCO3)CC1,-0.3%,1.8%,-6.0%,2.7%,5.7%
CC(C)c1ccc2oc(-c3cc(NC(=O)c4cccnc4)ccc3Cl)nc2c1,x,u,2.1%,7.94µM*,x
COc1ccccc1-c1nc2ccccc2nc1-c1ccccc1OC,-0.8%,-4.2%,0.2%,1.2%,-0.7%
COc1cc(NS(=O)(=O)c2ccc(Nc3nc(-c4ccccc4)cs3)cc2)nc(OC)n1,3.9%,12.6µM*[quencher],u,u,u
O=c1cc(-c2ccccc2)oc2cc(O)c(O)c(O)c12,u,u,25.1µM*,28.2µM*,28.2µM*
CCN(CC)CCn1c(NCc2cccc(OC)c2)nc2ccccc21,-8.1%,-13.2%,-9.2%,-3.4%,5.62µM*
COc1ccc(C(=O)CSc2nc(SC)ns2)cc1OC,22.4%,-11.2%,-17.6%,1.9%,-8.8%
N=C1/C(=C\c2ccc(-c3cccc(C(=O)O)c3)o2)C(=O)N=C2SC=C(c3ccccc3)N12,2.8%,-8.4%,2.51µM*,7.6%,20.2%
Cc1cccc(N2CC(C(=O)Nc3ccc4c(c3)OCCO4)CC2=O)c1C (configuration not stated),5.5%,x,x,x,-15.3%
CS(=O)(=O)c1ccc(C(=O)OCC(=O)NC23CC4CC(CC(C4)C2)C3)cc1[N+](=O)[O-],u,u,u,u,11.2µM*
COc1ccc(/C=N/N2C(=O)CSC2=S)cc1,3.1%,-12.6%,u,-2.4%,15.8µM*
O=C(N/N=C/c1ccc([N+](=O)[O-])o1)c1ccc2c(c1)OCO2,10µM*,x,x,x,4.47µM*
CS(=O)(=O)c1ccccc1-c1nnc(NC(=O)Cc2ccccc2)o1,u,x,x,x,11.2µM*
Oc1ccc(-c2csc(Nc3ccccn3)n2)c(O)c1,u,x,x,x,11.2µM*
Cc1cccc(NC(=S)NC(=O)c2oc3ccccc3c2C)n1,16.7%,x,x,x,8.91µM*
Cc1cc(-c2ccccc2)nc(N/N=C/c2cccnc2)n1,-6.9%,-17.3%,-22.6%,-15.5%,-9.8%
CC1=C(C(=O)c2ccccc2)C(c2ccc(O)cc2)NC(=S)N1 (configuration not stated),8.6%,-0.7%,-2.6%,-1.6%,-20.1%
COC1OC2COC(c3ccccc3)OC2C(O)C1O (configuration not stated),-1.0%,-6.8%,-5.7%,-5.8%,u
Cc1cc(C)c(S(=O)(=O)Nc2ccc3c(c2)CCC3)c(C)c1,-16.0%,4.7%,6.0%,2.2%,-11.9%
O=C(CSc1nnc(SCc2ccccc2)s1)N/N=C/c1c[nH]c2ccccc12,u,u,-4.9%,-4.3%,8.91µM*
COc1cc(CCC(=O)NCc2ccc(F)cc2)cc(OC)c1OC,2.6%,x,x,x,-13.4%
COc1ccc(CCNC(=O)CSc2nn3c(=O)c(C)nnc3s2)cc1OC,2.4%,x,x,x,-1.4%
C/C(=N\NC(=O)C1CC1(c1ccccc1)c1ccccc1)c1cccc([N+](=O)[O-])c1 (configuration not stated),-2.1%,-13.8%,-6.8%,-1.9%,8.8%
CC(C)CNC(=S)NNC(=O)c1csc2c1CCCC2,u,-21.9%,-14.8%,-13.6%,7.08µM*
COc1cc(/C=N/NC(=S)NCc2ccccc2)ccc1OCC#N,u,u,0.2%,-11.9%,10µM*
SMILES,Gal4-VP16 FLuc,Tau fluor counter,Tau ThT inhib,Tau FP inhib,RORgamma inh
O=S1(=O)C2CC3CCC2(CN1Cc1cccc(F)c1)O3 (configuration not stated),-4.0%,x,x,x,10.5%
Oc1ccc(/C=N/N2CCN(C3c4ccccc4-c4ccccc43)CC2)cc1,18.3%,u,-7.0%,-9.4%,-0.9%
Cc1ccc(Cc2nc3ccccc3[nH]2)cc1,-2.1%,x,x,x,0.9%
O=C(COc1ccccc1)Nc1cccc(-c2nn[nH]n2)c1,-0.4%,x,x,x,17.8%
NNc1nc(-c2ccccc2)cs1,2.6%,u,u,7.4%,u
CN(C)S(=O)(=O)c1ccc(NC(=S)NC(=O)c2ccc(Br)o2)cc1,u,-24.8%,-13.7%,-17.2%,11.2µM*
CCCCc1cc(=O)oc2cc(OC(C)C(=O)NCC3CCC(C(=O)O)CC3)c(Cl)cc12 (configuration not stated),1.0%,x,x,x,u
Cc1ccccc1NC(=O)c1ccc(N(Cc2ccccc2)S(C)(=O)=O)cc1,x,-18.4%,-5.8%,u,x
Cc1oc(-c2ccc(C(=O)NCc3ccc(F)cc3)cc2)nc1CS(=O)c1ccccc1 (configuration not stated),x,-8.0%,-3.8%,-8.6%,x
CCCCN(CC)CCOc1cccc2ccccc12,x,-13.7%,-6.7%,-5.9%,x
CN1CCN(C2(CNC(=O)c3ccc([N+](=O)[O-])cc3)CCCCC2)CC1,x,-8.8%,-9.6%,6.8%,x
CCn1c(=O)c(C(=O)NCCc2ccc(OC)c(OC)c2)c(O)c2ccccc21,-2.7%,x,x,x,-16.4%
Cc1ccc(CN(C(=O)COc2cccc([N+](=O)[O-])c2)c2ccccn2)o1,x,-16.1%,-7.5%,-2.5%,x
CCCCN(CCCC)S(=O)(=O)c1ccc(NS(=O)(=O)c2ccc(NC(C)=O)cc2)cc1,7.3%,u,u,22.4µM*,-12.9%
CCN(CC)C(=S)NC(=O)c1ccc(OC)c(Br)c1,0.501µM*,-11.8%,-9.0%,-1.8%,0.355µM*
Cc1nc2ccccc2n1CC(=O)c1ccccc1,-0.7%,x,x,x,-18.5%
CCCN(CCC)CCCNC(=O)CC(C(=O)N1CCc2ccccc21)n1ccnc1 (configuration not stated),-3.9%,-12.9%,-7.4%,-7.1%,-12.6%
Cc1oc2ncn(C)c(=O)c2c1C(=O)NCCCN1CCCCC1C (configuration not stated),x,-5.7%,-3.9%,-7.4%,x
Cc1ccc(-c2csc3nc[nH]c(=S)c23)cc1,0.0141µM*,1.7%,0.3%,3.8%,0.0251µM*
O=c1cnc2cnc(Nc3ccccc3)nc2n1Cc1cccs1,u,x,x,x,-6.8%
CCN(CC)C(=O)c1c[nH]c2ccc(S(=O)(=O)Nc3cc(C)cc(C)c3)cc2c1=O,-1.3%,-15.2%,-7.3%,-12.7%,11.4%
OB(O)c1ccc(Br)cc1,0.2%,-5.4%,-0.6%,3.6%,0.4%
Cc1sc(N)nc1-c1ccccc1,5.5%,-5.1%,-8.0%,0.4%,23.4%
COc1ccc(CNC(=S)Nc2ccccc2F)cc1,17.8µM*,x,x,x,u
COc1ccc(OCc2nnc(NC(=O)Nc3ccc(F)cc3)s2)cc1,2.9%,-10.0%,5.9%,10µM*,-1.8%

# Assay outcomes: PubChem BioAssay, National Center for Advancing Translational Sciences (NCATS)
